PubChem BioAssay (NCI)
The panel holds about 79,000 compounds, 15% with a hit somewhere; the sample as a whole holds those more often. Activity calls are given as the source filed them. Cut-off read from the data, not from the text of the source: active = growth inhibition above about 70%; inactive = the rest.

Legend:
[1] = NCI Yeast Anticancer Drug Screen. Data for the rad52 strain (AID 147);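 note: 0% = growth of vehicle-treated control cultures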; details: S. cerevisiae rad52 mutant growth inhibition, stronger effect = higher value
How it was run: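 Screen used a yeast mutant impaired in DNA repair. After compound exposure, growth was measured. Values reflect inhibition compared with vehicle-treated cells.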

[2] = NCI Yeast Anticancer Drug Screen. Data for the wt1 strain (AID 149);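 note: 0% = growth of vehicle-treated wt1 cultures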; details: S. cerevisiae wt1 strain (SPY 50644) growth inhibition, stronger effect = higher value
How it was run: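 Measured: growth of wt1 yeast under compound versus vehicle treatment, reported as inhibition.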

[3] = NCI Yeast Anticancer Drug Screen. Data for the rad50EPP+ strain (AID 151);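 note: 0% = growth of vehicle-treated control cultures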; details: S. cerevisiae rad50 mutant strain, stronger effect = higher value
How it was run: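 Exposing the rad50EPP+ strain to each compound, growth was compared with vehicle-only cultures to give inhibition.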

[4] = NCI Yeast Anticancer Drug Screen. Data for the mgt1 strain (AID 153); details: S. cerevisiae mgt1 mutant growth inhibition, stronger effect = higher value
How it was run: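 Genetically defined yeast (mgt1) treated with compound; inhibition of growth expressed against vehicle-treated controls.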

[5] = NCI Yeast Anticancer Drug Screen. Data for the rad50 strain (AID 155);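 note: 0% = growth of vehicle-only cultures of the same strain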; details: S. cerevisiae rad50 strain growth inhibition, stronger effect = higher value
How it was run: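 Growth of the mutant yeast was measured after compound exposure and referenced to vehicle-treated cultures.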

[6] = NCI Yeast Anticancer Drug Screen. Data for the mec2-1 strain (AID 157); details: S. cerevisiae mec2-1 strain, stronger effect = higher value
How it was run: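 Readout is yeast growth inhibition, normalised to vehicle-treated controls, in the mec2-1 strain exposed to compound.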

[7] = NCI Yeast Anticancer Drug Screen. Data for the rad14 strain (AID 159);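 note: 0% = growth of vehicle-treated control cultures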; details: S. cerevisiae rad14 strain growth inhibition, stronger effect = higher value
How it was run: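 Here, inhibition of yeast growth was measured after compound exposure, using a strain with a genetic defect in DNA damage repair and vehicle-treated cultures as the reference.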

[8] = NCI Yeast Anticancer Drug Screen. Data for the sgs1 mgt1 strain (AID 161);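 note: 0% = growth of cultures given vehicle only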; details: S. cerevisiae sgs1 mgt1 strain, stronger effect = higher value
How it was run: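 Percent growth inhibition was derived by comparing compound-exposed mutant yeast with vehicle-exposed cultures. The strain carries alterations in DNA damage repair.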

[9] = NCI Yeast Anticancer Drug Screen. Data for the CLN2oe strain (AID 163);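 note: 0% = growth of vehicle-only control cultures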; details: S. cerevisiae CLN2oe strain, stronger effect = higher value
How it was run: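 Values reflect how much compound exposure reduced yeast growth, referenced to vehicle-exposed cells. Assay organism is a strain with a defined genetic change affecting cell-cycle control.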

[10] = NCI Yeast Anticancer Drug Screen. Data for the cln2 rad14 strain (AID 165);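 note: 0% = growth equal to vehicle treated cultures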; details: S. cerevisiae cln2 rad14 strain, stronger effect = higher value
How it was run: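 Relative to vehicle controls, growth inhibition of compound-treated cln2 rad14 yeast was recorded.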

[11] = NCI Yeast Anticancer Drug Screen. Data for the bub3 strain (AID 167); details: S. cerevisiae bub3 mutant strain, stronger effect = higher value
How it was run: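 Whole-cell yeast assay. The mutant strain was incubated with compounds, and growth inhibition was determined by comparison with vehicle-treated cells.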

[12] = NCI Yeast Anticancer Drug Screen. Data for the wt2 strain (AID 169);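 note: 0% = growth of vehicle-treated yeast cultures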; details: S. cerevisiae wt2 strain growth inhibition, stronger effect = higher value
How it was run: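 Values express reduction in yeast growth under compound treatment, referenced to vehicle-treated cells.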

[13] = NCI Yeast Anticancer Drug Screen. Data for the mlh1 strain (AID 171);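 note: 0% = growth of vehicle-treated control cultures of the same strain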; details: S. cerevisiae mlh1 strain growth inhibition, stronger effect = higher value
How it was run: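 Steps: expose the defined-mutant yeast strain to compound; expose a parallel culture to vehicle; measure growth; express compound effect as inhibition relative to the vehicle culture.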

[14] = NCI Yeast Anticancer Drug Screen. Data for the sgs1 strain (AID 173);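 note: 0% = growth of vehicle-only control cultures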; details: S. cerevisiae sgs1 mutant, stronger effect = higher value
How it was run: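 Treat defined-mutant yeast with compound; measure growth; calculate inhibition relative to vehicle-treated cells.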

[15] = NCI Yeast Anticancer Drug Screen. Data for the mlh1 rad18 strain (AID 175); details: S. cerevisiae mlh1 rad18 strain growth inhibition, stronger effect = higher value
How it was run: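 Test agents were incubated with a yeast strain of defined genotype (DNA damage repair defect). Inhibition of growth was derived by comparison with vehicle-exposed cultures.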

[16] = NCI Yeast Anticancer Drug Screen. Data for the rad18 strain (AID 177); details: S. cerevisiae rad18 mutant growth inhibition, stronger effect = higher value
How it was run: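 A genetically defined yeast mutant impaired in DNA damage repair was treated with test compounds, then its growth was measured against cultures receiving vehicle alone.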

[17] = at 5.0 µM (retest, dose inferred, filed as 0.5)
[18] = at 50.0 µM (retest, dose inferred, filed as 5.0)

Measured: growth inhibition

CC(C)c1cc(C(C)C)c(O)c(C([O-])[O-])c1.CC(C)c1cc(C(C)C)c(O)c(C([O-])[O-])c1.CC(C)c1cc(C(C)C)c(O)c(C([OH2+])[OH2+])c1.CC(C)c1cc(C(C)C)c(O)c(C([OH2+])[OH2+])c1.[Cu+2].[Cu+2].[OH3+].[OH3+]
active: [1]; at 100.0 µM 92% | [4]; at 100.0 µM 91% | [5]; at 100.0 µM 94% | [6]; at 100.0 µM 76% | [7]; at 100.0 µM 93% | [9]; at 100.0 µM 83% | [11]; at 50.0 µM 96.7% | [11]; at 100.0 µM 70% | [12]; at 33.0 µM 70% | [12]; at 100.0 µM 93% | [13]; at 100.0 µM 93% | [14]; at 33.0 µM 78% | [14]; at 100.0 µM 93% | [16]; at 100.0 µM 87%
inactive: [1]; at 1.2 µM 5% | [1]; at 3.7 µM 12% | [1]; at 11.0 µM 26% | [1]; at 33.0 µM 61% | [2]; at 1.2 µM -2% | [2]; at 3.7 µM 4% | [2]; at 11.0 µM 20% | [2]; at 33.0 µM 35% | [2]; at 100.0 µM 67% | [3]; at 1.2 µM 1% | [3]; at 3.7 µM 0% | [3]; at 11.0 µM 4% | [3]; at 33.0 µM 11% | [3]; at 100.0 µM 21% | [4]; at 1.2 µM -2% | [4]; at 3.7 µM 6% | [4]; at 11.0 µM 18% | [4]; at 33.0 µM 56% | [5]; at 1.2 µM 5% | [5]; at 3.7 µM 8% | [5]; [17] 5% | [5]; at 11.0 µM 21% | [5]; at 33.0 µM 65% | [5]; [18] 31% | [5]; at 50.0 µM 39.8% | [6]; at 1.2 µM 7% | [6]; at 3.7 µM 18% | [6]; [17] 1% | [6]; at 11.0 µM 36% | [6]; at 33.0 µM 52% | [6]; [18] 27% | [6]; at 50.0 µM 38.1% | [7]; at 1.2 µM 5% | [7]; at 3.7 µM 14% | [7]; at 11.0 µM 29% | [7]; at 33.0 µM 64% | [8]; [17] -9% | [8]; [18] 40% | [8]; at 50.0 µM 43% | [9]; at 1.2 µM 3% | [9]; at 3.7 µM 9% | [9]; at 11.0 µM 34% | [9]; at 33.0 µM 58% | [10]; [17] 3% | [10]; [18] 12% | [10]; at 50.0 µM 53.2% | [11]; at 1.2 µM 1% | [11]; at 3.7 µM 9% | [11]; [17] 4% | [11]; at 11.0 µM 19% | [11]; at 33.0 µM 47% | [11]; [18] 1% | [12]; at 1.2 µM -4% | [12]; at 3.7 µM -2% | [12]; at 11.0 µM 32% | [13]; at 1.2 µM 2% | [13]; at 3.7 µM 15% | [13]; at 11.0 µM 29% | [13]; at 33.0 µM 60% | [14]; at 1.2 µM -11% | [14]; at 3.7 µM -19% | [14]; at 11.0 µM 27% | [15]; [17] -12% | [15]; [18] 59% | [15]; at 50.0 µM 38.2% | [16]; at 1.2 µM 2% | [16]; at 3.7 µM 10% | [16]; at 11.0 µM 34% | [16]; at 33.0 µM 57%

Cc1ccc2ccc3cccc4ccc1c2c34
inactive: [1]; at 1.2 µM -1% | [1]; at 3.7 µM 0% | [1]; at 11.0 µM 5% | [1]; at 33.0 µM 23% | [1]; at 100.0 µM 27% | [2]; at 1.2 µM -2% | [2]; at 3.7 µM -2% | [2]; at 11.0 µM -3% | [2]; at 33.0 µM 2% | [2]; at 100.0 µM 15% | [3]; at 1.2 µM -2% | [3]; at 3.7 µM 4% | [3]; at 11.0 µM 20% | [3]; at 33.0 µM 33% | [3]; at 100.0 µM 31% | [4]; at 1.2 µM -1% | [4]; at 3.7 µM -1% | [4]; at 11.0 µM -3% | [4]; at 33.0 µM -3% | [4]; at 100.0 µM 18% | [5]; at 1.2 µM 4% | [5]; at 3.7 µM 49% | [5]; [17] -1% | [5]; at 11.0 µM 21% | [5]; at 33.0 µM 37% | [5]; [18] 41% | [5]; at 50.0 µM 25.6% | [5]; at 100.0 µM 66% | [6]; at 1.2 µM -1% | [6]; at 3.7 µM 0% | [6]; [17] 3% | [6]; at 11.0 µM 2% | [6]; at 33.0 µM 13% | [6]; [18] 12% | [6]; at 50.0 µM 4.75% | [6]; at 100.0 µM 26% | [7]; at 1.2 µM 1% | [7]; at 3.7 µM 0% | [7]; at 11.0 µM 3% | [7]; at 33.0 µM 14% | [7]; at 100.0 µM 23% | [8]; [17] -3% | [8]; [18] 20% | [8]; at 50.0 µM 10.6% | [9]; at 1.2 µM -7% | [9]; at 3.7 µM -2% | [9]; at 11.0 µM -4% | [9]; at 33.0 µM -13% | [9]; at 100.0 µM 13% | [10]; [17] -3% | [10]; [18] 6% | [10]; at 50.0 µM 14.2% | [11]; at 1.2 µM -1% | [11]; at 3.7 µM 0% | [11]; [17] 2% | [11]; at 11.0 µM 2% | [11]; at 33.0 µM 26% | [11]; [18] 44% | [11]; at 50.0 µM 61.5% | [11]; at 100.0 µM 58%
